Among all 350,000 compounds or so, about 31,000 (8.9%) were called active. About 15% were inconclusive and are not listed. The full list was thinned out, with actives kept by preference. Values without a mark were called inactive. The call rests on the fitted dose curve; in most records, active means well fitted inhibition curve with a large enough effect; inconclusive means small, poorly fitted or top-dose-only effect; inactive means no such curve, though single readings can be large or run the other way.
These compounds were tested against Histone-lysine N-methyltransferase EHMT2 (Homo sapiens) (UniProt Q96KQ7) (assay: qHTS Assay for Inhibitors of Histone Lysine Methyltransferase G9a). Settings: G9a H3K9 monomethylation, AlphaScreen, 2 h; series mostly up to 59 µM; activity, negative = inhibition: at the top concentration.
Histone-lysine N-methyltransferase EHMT2 (Homo sapiens), sequence (Q96KQ7 913-1193 limits assumed): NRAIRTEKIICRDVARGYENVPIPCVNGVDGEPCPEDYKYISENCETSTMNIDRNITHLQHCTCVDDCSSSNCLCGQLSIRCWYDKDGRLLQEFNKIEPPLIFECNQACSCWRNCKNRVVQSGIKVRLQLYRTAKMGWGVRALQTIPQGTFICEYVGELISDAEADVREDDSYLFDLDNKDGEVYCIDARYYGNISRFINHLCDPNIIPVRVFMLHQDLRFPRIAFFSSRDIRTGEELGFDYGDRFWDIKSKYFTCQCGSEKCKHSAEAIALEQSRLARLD
Excerpt: Methylated lysines, on the N-terminal tails of histone proteins serve as epigenetic markers to recruit factors that can then modify local chromatin structure to lead to functional consequences. G9a and other members of the SUV39 family of the SET domain-containing superfamily of histone lysine methyltransferases (HMT) have been identified to specifically methylate Lys9 of histone H3 (H3K9). G9a catalyzes the mono- and di-methylation of H3K9 in mammalian euchromatic regions, where the resulting H3K9me2 is indicative of transcriptional repression. […] The inhibition of G9a will result in transcriptional activation and work synergistically with DNA methyltransferase and histone deacetylase inhibitors, to kill cancer cells. This qHTS assay for identification of G9a inhibitors is a chemiluminescence based AlphaScreen (PerkinElmer). Methylation of biotinylated-histone peptide is measured through specific antibody-based detection, in conjunction with streptavidin-coated donor and anti-IgG antibody-coated acceptor beads. The method is particularly well suited for detection of inhibitors acting by the desired histone peptide competitive mechanism and is applicable to testing other HMTs. Although AlphaScreen has significant advantages with its utility in a variety of epigenetic target assays, the primary screening data provided in this deposition should be used with caution due to the prevalence of screening artifacts. An AlphaScreen counterscreen is highly recommended to be run against any putative actives to eliminate non specific artifacts. Alternatively, one can use other AlphaScreen assays in PubChem to filter out promiscuous hits. Quinn et al. A chemiluminescence-based method for identification of histone lysine methyltransferase inhibitors. Mol Biosyst 6(5): 782-8. 2010. PMID: 20567762 [2] Baell,Holloway. New substructure filters for removal of pan assay interference compounds (PAINS) from screening libraries and for their exclusion in bioassays. J Med Chem. 53(7):2719-40. 2010. PMID: 20131845 NIH Molecular Libraries Probe Production Network [MLPCN] NIH Chemical Genomics Center [NCGC] Structural Genomics Consortium (SGC) NIH Grant: 5U54 MH084681-02
To each well of a 1,536w plate, 2ul of HMT enzyme (final 20nM) were added, using a nanoliter dispenser. The G9a- and GLP-inhibitor BIX-01294 (CID: 25150857) are used as an intraplate control, with a 16-point titration in duplicate. A Kalypsys pin-tool transferred 23nl of library compound solution in DMSO to each well. Following a 15 min incubation of enzyme with compounds at room temperature, 1ul mixture of b-H3K9 peptide substrate (final 500nM) and SAM cofactor (final 20uM) were added. Reactions were allowed to proceed at room temperature for 2 hours. Methylated b-H3K9 peptide product was detected with 0.5 ug/mL rabbit polyclonal anti-monomethyl histone H3K9 antibody (Abcam Inc., Cambridge, MA) and 20 ug/mL each streptavidin-coated donor and anti-rabbit IgG acceptor AlphaScreen beads. Antibody and beads were added in a 1ul dispense, for a final volume of 4ul, and plates were incubated, protected from the light, for 10 min at room temperature. Microplates were then read on an EnVision multilabel plate reader using the 1,536 plate HTS AlphaScreen aperture (excitation time 80 ms, measurement time 240 ms).
O=C(c1ccncc1)N1CCN(S(=O)(=O)c2cc(C(F)(F)F)cc(C(F)(F)F)c2)CC1 was tested, and the “activity, negative = inhibition” value was -49.9%.
Compound CCOC(=O)N1CCN(C(=O)c2ccc(S(=O)(=O)c3ccc(C)cc3)c(NC(C)=O)c2)CC1 has an activity, negative = inhibition of 29.4% [at 0.501 µM].
COc1cccc(CNC(=O)CN2C(=O)NC(Cc3ccccc3)(c3ccccc3)C2=O)c1 (stereo not drawn) was tested, and the “activity, negative = inhibition” value was -1.58% [at 12.7 µM].
With CC(C)Cn1c(=O)c2ccccc2n2c(CCC(=O)N3CCN(c4cccc(Cl)c4)CC3)nnc12 the “activity, negative = inhibition” value was 7.95%.
O=C(COc1ccccc1)Nc1cc2c3c(c1)CC(=O)N3CCC2 was tested, and the “activity, negative = inhibition” value was 3.1% [at 102 µM].
With Cc1nnc(SCC(=O)NCc2ccccc2Cl)c2nn(-c3ccccc3)c(C)c12 the “activity, negative = inhibition” value was -24.3%.
With CC1CCN(c2ccc([N+](=O)[O-])cc2C(N)=O)CC1 the activity, negative = inhibition was 10.6% [at 102 µM].
Cc1ccc(C(=O)Oc2ccc(C(=S)N3CCOCC3)cc2)cc1 was tested, and the “activity, negative = inhibition” value was 10.7% [at 2.33 µM].
Cc1cc(C)c(-c2n[nH]c3c2C(c2ccccc2F)N(CCO)C3=O)c(O)c1 (stereo not drawn) was tested, and the “activity, negative = inhibition” value was 19.7%.
In the case of CC(C)Sc1nnc([C@H](Cc2ccccc2)NC(=O)OC(C)(C)C)o1, the Potency is reported as 35.5 µM (active).
In the case of CN1/C(=C\C=C2\N=C(c3ccc(F)cc3)OC2=O)C(C)(C)c2ccccc21, the Potency is reported as 4.47 µM (active).
In the case of O=C(Nc1nc(-c2ccncc2)cs1)C1COc2ccccc2O1 (stereo not drawn), the Potency is reported as 2.24 µM (active).
CCC1Nc2ncnc(N3CCN(c4ccccc4)CC3)c2N(Cc2ccc(Cl)cc2)C1=O (stereo not drawn) was tested, and the “activity, negative = inhibition” value was 3.93% [at 2.33 µM].
For COc1ccccc1-c1sc2ccccc2c1-c1ccc(Br)nc1, the “activity, negative = inhibition” value was -0.161% [at 0.501 µM].
With Cc1ccc(CCCOC(=O)C[N+]2(C)CCCC2)cc1 the Potency was 15.8 µM (active).
With CCOc1ccc(C(O)Cn2c(=N)n(CCN3CCCCC3)c3ccccc32)cc1 (stereo not drawn) the Potency was 50.1 µM (active).
For Cc1ccc(C)c(Cn2c(C)c(CNCc3ccc(F)cc3)c(C(=O)O)c2C)c1, the “activity, negative = inhibition” value was -2.85%.
In the case of CSC(=S)N/N=C/c1c[nH]c2ccccc12, the “activity, negative = inhibition” value is reported as -9.3%.
For Cc1nc2ccn(Cc3cccnc3)c(=O)c2cc1C(=O)N1CCN(c2ccccc2F)CC1, the “activity, negative = inhibition” value was 7.35%.
COC(=O)c1oc2ccc(Br)cc2c1NC(C)=O was tested, and the “activity, negative = inhibition” value was 3.67%.
In the case of CCOC(=O)c1c(NC(=O)C2CC=CCC2C(=O)O)sc(C)c1CC (stereo not drawn), the “activity, negative = inhibition” value is reported as -8.47% [at 102 µM].
CCc1ccc(Nc2n[n+](-c3ccccc3)c(-c3cccc(Cl)c3Cl)s2)cc1 showed an activity, negative = inhibition of 10.7% [at 2.33 µM].
In the case of COc1ccc(CCNC(=O)CCCn2c(=O)c3ccccc3n(Cc3ccc(F)cc3Cl)c2=O)cc1OC, the “activity, negative = inhibition” value is reported as 34.5%.
For CCn1c(SCC(=O)Nc2sc(C)c(C)c2C#N)nnc1C1CC1, the “activity, negative = inhibition” value was 9.74%.
In the case of O=C(CCn1c(=O)c2ccccc2n(Cc2ccc(Cl)cc2)c1=O)NCc1ccc2c(c1)OCO2, the “activity, negative = inhibition” value is reported as -6.19%.
In the case of O=C(CC1C(=O)NCCN1CC(c1ccccc1)c1ccccc1)NCCc1cn[nH]c1 (stereo not drawn), the Potency is reported as 44.7 µM (active).
CCN(CCCNC(=O)c1ccc(Sc2ccc(C)cc2)c(NC(C)=O)c1)c1cccc(C)c1 was tested, and the Potency was 12.6 µM (active).
With Cc1ccnc(NC(=O)C(C)N2C(=O)c3ccccc3C2=O)c1 (stereo not drawn) the “activity, negative = inhibition” value was 10.7% [at 102 µM].
CC(C)CC(=O)NC(=S)Nc1cc(C(=O)O)ccc1Cl was tested, and the “activity, negative = inhibition” value was 10.6%.
In the case of COc1ccc(C2CC(=O)N(Cc3ccccc3C)c3c2c(C)nn3-c2nc(C)cc(C)n2)c(OC)c1 (stereo not drawn), the “activity, negative = inhibition” value is reported as -2.3%.
In the case of COc1ccccc1CNC(=O)COC(=O)c1sc(C)nc1C, the “activity, negative = inhibition” value is reported as 11.2% [at 2.33 µM].
In the case of CCC(=O)Nc1c(C(=O)N2CCN(c3ccc(F)cc3)CC2)oc2ccccc12, the “activity, negative = inhibition” value is reported as 2.14%.
With CCCCN=C1C([N+](=O)[O-])=CC=C2C1=NC1(CCCCC1)N2O the Potency was 11.2 µM (active).
For COc1ccc(-c2noc(CSc3nc4ccc(C)cc4[nH]3)n2)cc1, the “activity, negative = inhibition” value was 4.71%.
CCCCN(CC)C(=O)c1ccc2c(c1)OCO2 was tested, and the “activity, negative = inhibition” value was -0.485%.
For S=C(Nc1cccc(Br)c1)N1CCn2cccc2C1c1cccnc1 (stereo not drawn), the Potency was 50.1 µM (active).
COc1ccc(Cn2c(C(=O)O)c(CNCCc3cccs3)c3ccc(OC)cc32)cc1 was tested, and the “activity, negative = inhibition” value was 6.08%.
For CC(/C=N/NC(=O)c1ccncc1)=C\c1ccco1, the “activity, negative = inhibition” value was 2.74%.
O=C(CN1C(=O)NC2(CCCCC2)C1=O)NCCc1c[nH]c2ccccc12 showed an activity, negative = inhibition of 52.5% [at 102 µM].
In the case of COc1ccc(C(=O)Nc2ccccc2C(=O)NCc2ccco2)cc1, the “activity, negative = inhibition” value is reported as 20.2% [at 102 µM].
In the case of COc1ccc(OC)c(Nc2nc(-c3ccc(O)c(O)c3)cs2)c1, the Potency is reported as 3.98 µM (active).
CCCCn1c(N)c(N(CC(C)C)C(=O)c2cnc(C)cn2)c(=O)[nH]c1=O was tested, and the “activity, negative = inhibition” value was -29.2% [at 102 µM].
With CN(C(=O)CN1C(=O)NC(C)(CCc2ccccc2)C1=O)c1ccccc1 (stereo not drawn) the “activity, negative = inhibition” value was -6.99% [at 102 µM].
With CC(C)N(C(=O)CSc1nnc(NC2CC2)s1)c1ccccc1 the “activity, negative = inhibition” value was -6.53% [at 0.501 µM].
In the case of O=C(CN1C(=O)COc2ccc(S(=O)(=O)N3CCOCC3)cc21)N1CCN(c2cccc(Cl)c2)CC1, the “activity, negative = inhibition” value is reported as -5.56%.
CCc1ccc(NC(=O)c2cnc3c(-c4ccccc4)c(C)nn3c2C)cc1 was tested, and the “activity, negative = inhibition” value was 4.34%.
For O=C(CN1CCSCC1)N/N=C/c1ccc(Cl)cc1, the Potency was 11.2 µM (active).
Work on NC(=O)C1CCN(C(=O)c2cn(-c3ccccc3)nc2-c2cccnc2)CC1 yielded an activity, negative = inhibition of 1.41% [at 102 µM].

From PubChem BioAssay AID504332 (National Center for Advancing Translational Sciences (NCATS), 2011)
Further: nearly all actives have a fitted effect of over 75% in size.
On the % scale 0 is the no-effect control and ±100 the full control effect; potency means the concentration at half of the fitted maximal effect.
